In PubChem BioAssay (NCATS):
Where “and” joins values, the source holds several entries; their conditions need not be identical. Equal entries are not always repeated. Inconclusive results are not listed. More than one record can exist for a structure, and the calls need not agree. Calls of active or inactive are those of the source. Calls come from the whole dose curve; as a rule, active = well fitted inhibition curve with a large enough effect; inconclusive = small, poorly fitted or top-dose-only effect; inactive = flat fitted curve, though single readings scatter.

Tests used:
CRL-7250 = normal cell line; assay: Cytotoxic Profiling of Annotated Libraries Using Quantitative High-Throughput Screening (AID 1296008); details: Five cell lines viability, CellTiter-Glo ATP luminescence, 48-72 h; max response: active compounds read low
Summary of the method: (§1)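 Compounds were pin-transferred onto cells and incubated 48 or 72 hr at 37 degree Celsius, 95% humidity. CellTiter-Glo was added, plates sat 10 min at room temperature, then ATP-coupled luminescence was imaged as the viability read-out.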

HEK293 = assay: as above; details: Five cell lines viability, CellTiter-Glo ATP luminescence, 48-72 h; max response: active compounds read low
Summary of the method: as §1

HaCat [1] = assay: as above; details: Five cell lines viability, CellTiter-Glo ATP luminescence, 48-72 h; max response: active compounds read low
Summary of the method: as §1

KB-3-1 = assay: as above; details: Five cell lines viability, CellTiter-Glo ATP luminescence, 48-72 h; max response: active compounds read low
Summary of the method: as §1

NIH3T3 = assay: as above; details: Five cell lines viability, CellTiter-Glo ATP luminescence, 48-72 h; max response: active compounds read low
Summary of the method: as §1

HACAT [2] = assay: qHTS assay to identify novel small-molecules to repurpose for Merkel cell carcinoma treatment (AID 1296009); details: MCC and control cell lines, CellTiter-Glo viability, 72 h; series mostly up to 44.8 µM
Summary of the method: (§2)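 Viability readout: ATP luminescence (CellTiter-Glo) after 72 hr drug exposure at 37 degree celsius. Dose-response format was 8 points for NPC and 11 points for MIPE; data normalized to in-plate controls.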

MCC-13 = assay: as above; details: MCC and control cell lines, CellTiter-Glo viability, 72 h; series mostly up to 46 µM
Summary of the method: as §2

MCC-26 = assay: as above; details: MCC and control cell lines, CellTiter-Glo viability, 72 h; series mostly up to 46 µM
Summary of the method: as §2

MKL-1 = assay: as above; details: MCC and control cell lines, CellTiter-Glo viability, 72 h; series mostly up to 46 µM
Summary of the method: as §2

HEK293T = assay: as above; details: MCC and control cell lines, CellTiter-Glo viability, 72 h; at 44.8 µM (top of the series) unless noted
Summary of the method: as §2
% is set by controls: 0 for no effect and ±100 for the full control effect; potency is the fitted concentration of half-maximal effect.
Note: nearly all actives have a fitted effect of over 60% in size.

CCOc1ccccc1OCCNC(C)Cc1ccc(OC)c(S(N)(=O)=O)c1 (stereo unspecified)
inactive: max response (CRL-7250) 3.17% | outcome (CRL-7250) | max response (HEK293) -25.2% | max response (HaCat [1]) -9.05% | outcome (HaCat [1]) | max response (KB-3-1) 7.71% | outcome (KB-3-1) | max response (NIH3T3) -0.288% | outcome (NIH3T3) | Potency (HACAT [2]) | Potency (MCC-13) | Potency (MCC-26) | Potency (MKL-1)

CNC(=O)CN1CCC(Oc2cc3c(Nc4cccc(Cl)c4F)ncnc3cc2OC)CC1
active: Potency (HaCat [1]) 0.58 µM | Potency (NIH3T3) 26.4 µM and 16.4 µM | Potency (MCC-13) 3.32 µM
inactive: max response (CRL-7250) -5.68% and -4.5% | max response (HEK293) 1% and -0.0643% | max response (HaCat [1]) -148% | max response (KB-3-1) 4.62% and 3.88%

O=C1CCC[C@@H]2[C@H]3CCC[N+]4([O-])CCC[C@@H](CN12)[C@@H]34 (stereo partly specified)
inactive: max response (CRL-7250) 2.61% | outcome (CRL-7250) | max response (HEK293) 0.171% | max response (HaCat [1]) 2.01% | outcome (HaCat [1]) | max response (KB-3-1) -0.364% and 8.14% | max response (NIH3T3) -2.91% | outcome (NIH3T3) | Potency (HACAT [2]) | Potency (MCC-13) | Potency (MCC-26) | Potency (MKL-1)

COC(=O)Nc1ccc(-c2nc(N3CCOCC3)c3cnn(C4CCN(Cc5cccnc5)CC4)c3n2)cc1
active: Potency (CRL-7250) 118 nM and 1.3 µM | Potency (HEK293) 66.2 nM and 1.46 µM | Potency (HaCat [1]) 13.2 µM | Potency (KB-3-1) 132 nM and 1.64 µM | Potency (NIH3T3) 83.3 nM and 920 nM | Potency (MCC-13) 14.8 µM | Potency (MCC-26) 8.33 µM

CC1=C(CO)C(=O)O[C@@H]([C@@H](C)[C@H]2CC[C@H]3[C@@H]4C[C@H]5O[C@]56[C@@H](O)C=CC(=O)[C@]6(C)[C@@H]4CC[C@]23C)C1
active: Potency (CRL-7250) 1.48 µM | Potency (HEK293) 0.332 µM | Potency (HaCat [1]) 2.64 µM | Potency (KB-3-1) 1.05 µM | Potency (NIH3T3) 2.09 µM | Potency (MCC-13) 0.662 µM

Cc1cc(Nc2cc(N3CCN(C)CC3)nc(C=Cc3ccccc3)n2)n[nH]1
active: Potency (CRL-7250) 5.4 µM | Potency (HEK293) 7.62 µM | Potency (HaCat [1]) 2.7 µM | Potency (KB-3-1) 3.03 µM | Potency (NIH3T3) 6.05 µM | Potency (MCC-13) 9.59 µM | Potency (MCC-26) 9.59 µM

COc1ccc(CC2SC(=O)NC2=O)cc1C(=O)NCc1ccc(C(F)(F)F)cc1 (stereo unspecified)
inactive: max response (HEK293) -1.55% | outcome (HaCat [1]) | max response (KB-3-1) -9.05% | max response (NIH3T3) 2.55% | Potency (HACAT [2]) | Potency (MCC-13) | Potency (MKL-1)
active: Potency (CRL-7250) 11.8 µM

O=C(O)[C@H](Cc1c[nH]c2ccccc12)N1C(=O)c2ccccc2C1=O
inactive: outcome (CRL-7250) | outcome (HEK293) | outcome (HaCat [1]) | max response (KB-3-1) 3.99% | max response (NIH3T3) 4.64% | Potency (HACAT [2]) | outcome (HEK293T) inactive [at 92 µM] | Potency (MCC-13) | Potency (MCC-26) | Potency (MKL-1)

COc1cc(=C2C=c3ccccc3=N2)[nH]c1=Cc1[nH]c(C)cc1C
active: Potency (CRL-7250) 11.8 µM | Potency (HEK293) 8.33 µM | Potency (HaCat [1]) 20.9 µM | Potency (KB-3-1) 3.72 µM | Potency (NIH3T3) 18.7 µM

NC1(Cc2ccc(Cl)cc2)CCN(c2ncnc3[nH]ccc23)CC1
active: Potency (CRL-7250) 13.2 µM | Potency (HEK293) 1.66 µM and 6.51 µM
inactive: max response (HaCat [1]) -10.8% | max response (KB-3-1) -6.56% | max response (NIH3T3) 0.262% | Potency (MCC-13) | Potency (MCC-26)

C=CC(=O)Nc1cccc(Oc2nc(Nc3ccc(N4CCN(C)CC4)cc3OC)ncc2Cl)c1
active: Potency (HaCat [1]) 2.09 µM and 4.11 µM | Potency (NIH3T3) 18.4 µM | Potency (MCC-13) 2.96 µM | Potency (MKL-1) 2.64 µM
inactive: max response (CRL-7250) -21.1% | max response (HEK293) -27.8% | max response (KB-3-1) -0.948% | max response (NIH3T3) -7.7%

CC(=O)c1c(C)c2cnc(Nc3ccc(N4CCNCC4)cn3)nc2n(C2CCCC2)c1=O
inactive: max response (CRL-7250) -3.02% | max response (HEK293) -2.77% | max response (HaCat [1]) 1.14% | max response (KB-3-1) -7.2% | max response (NIH3T3) 3.53% | Potency (MCC-13) | Potency (MCC-26)

Cc1nc(N)ncc1-c1nc(N2CCOCC2)c2sc(C(C)(C)O)cc2n1
inactive: Potency (MCC-13)
active: Potency (CRL-7250) 2.59 µM | Potency (HEK293) 1.18 µM and 1.3 µM | Potency (HaCat [1]) 41.8 nM and 130 nM | Potency (KB-3-1) 3.66 µM | Potency (NIH3T3) 1.87 µM and 920 nM

Cc1cn2cc(C(=O)N(C)CCO)cc(N[C@@H]3CCOc4cccc(C)c43)c2n1
inactive: max response (CRL-7250) -0.414% and 0.78% | max response (HEK293) -7.53% and -5.18% | outcome (HaCat [1]) | max response (KB-3-1) -1.9% | outcome (KB-3-1) | outcome (NIH3T3) | Potency (HACAT [2]) | Potency (MCC-13) | Potency (MKL-1)

CNC(=O)c1ccccc1Nc1nc(Nc2ccc(N3CCOCC3)cc2OC)ncc1Cl
active: Potency (CRL-7250) 7.43 µM and 4.11 µM | Potency (HEK293) 3.32 µM | Potency (HaCat [1]) 2.96 µM and 2.31 µM | Potency (KB-3-1) 2.64 µM and 1.3 µM | Potency (NIH3T3) 1.05 µM

O=C(Nc1cn[nH]c1-c1nc2ccc(CN3CCOCC3)cc2[nH]1)NC1CC1
active: Potency (CRL-7250) 1.3 µM | Potency (HEK293) 10.5 µM and 3.66 µM | Potency (HaCat [1]) 2.64 µM and 231 nM | Potency (KB-3-1) 5.9 µM and 4.11 µM | Potency (NIH3T3) 1.48 µM and 1.84 µM | Potency (MCC-13) 0.935 µM | Potency (MCC-26) 1.87 µM

COc1cccc2nc(-c3cccs3)nc(NN3C(=O)C=C(C)C3=O)c12
inactive: Potency (MCC-26)
active: Potency (CRL-7250) 2.09 µM and 6.51 µM | Potency (HEK293) 418 nM and 517 nM | Potency (HaCat [1]) 23.5 µM | Potency (KB-3-1) 5.9 µM and 10.3 µM | Potency (NIH3T3) 1.48 µM and 820 nM | Potency (MCC-13) 2.64 µM
